MOR-DOR ag-1 – agonists of human mu-delta opioid receptor heterodimerization | P35372+P41143 | cells, OPRM1-OPRD1 heterodimerization, luminescence | activation, % at 9.3 µM | hit rate 0.3% among 340,000 | AID 504326;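 note: 0% = vehicle-treated cells and 100% = reference agonist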
HTR5A ag – counter-screen for OPRM1-OPRD1 agonists: human HTR5A agonism; hit rate 0.61% among 340,000; activation, % at 9.3 µM; HTR5A agonist assay, luminescence, cell-based; in the data active = activation mostly above about 9.5%, no sharp cut-off; inactive = mostly below about 7.6%;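 note: 0% = cells with vehicle only and 100% = reference agonist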
NALP1 inh – blocks the NALP1 inflammasome reconstituted in yeast; S. cerevisiae NALP1/ASC/caspase-1 growth, X-gal OD620, 72 h; inhibition, % at 10 µM; hit rate 0.61% among 280,000; in the data active = inhibition mostly above about 24%, no sharp cut-off; inactive = mostly below about 32%
PolyA inh – inhibitors of polyadenylation in S. cerevisiae; S. cerevisiae SKY197-pL101 polyadenylation reporter, beta-gal luminescence; efflux-impaired pdr1/pdr3 knockout yeast; score 100 = 6 SD above DMSO; activity score, % at 12 µM; hit rate 0.02% among 300,000; AID 1875;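 active = lowest replicate activity score at least 50, where 100 means six control SD above control mean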;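 note: yeast exposed to compound for 9 h at 30 °C; higher score means more reporter readthrough which indicates perturbed polyadenylation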
HTR5A inv ag – HTR5A inverse agonism, opioid heterodimer counter-screen | P47898 | HTR5A cell line, luminescence | inhibition, % at 9.3 µM | hit rate 0.083% among 340,000; in the data active = inhibition mostly above about 23%, no sharp cut-off; inactive = mostly below about 18%;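 note: 0% = cells with DMSO and 100% = no-cell wells with DMSO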
OPRM1-OPRD1 inv – inverse agonist of human OPRM1-OPRD1 heterodimerization; P35372+P41143; cell-based MOR-DOR heterodimer luminescence, inverse agonism; inhibition, % at 9.3 µM; hit rate 0.21% among 340,000; AID 504357; in the data active = inhibition above about 22%, passing the limit was not always enough;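 note: 0% = cells with DMSO and 100% = wells without cells with DMSO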
MOR-DOR ag-2 – counter-screen for HTR5A agonists: OPRM1-OPRD1 heterodimerization agonism; shares compounds with HTR5A ag; U2OS counter-screen cells, complementation luminescence, 3 h; activation, % at 9.3 µM; hit rate 13% among 800
HTR5A ag conf – HTR5A (human) agonism, confirmation; HTR5A agonist cell assay, luminescence; shares compounds with HTR5A ag; hit rate 17% among 800; activation, % at 9.3 µM; in the data active = activation above about 17%;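 note: 0% = cells with vehicle only and 100% = full reference agonist response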
* = called active by the depositor; ? = inconclusive; . = no result shown; ! = not active in a repeat. Rows were chosen to be rich in hits. Some 1.6% of all compounds tested hit in one or more screens of this group. Cut-off read from the data, not from the text of the source, unless noted: active = activation above about 18%; inactive = the rest.

SMILES	MOR-DOR ag-1	HTR5A ag	NALP1 inh	PolyA inh	HTR5A inv ag	OPRM1-OPRD1 inv	MOR-DOR ag-2	HTR5A ag conf
Cc1cccc(-c2ncc(CN3CCN(CCC(C)C)C(CCO)C3)cn2)c1 (stereo unspecified)	0	4	5	4	-11	-3	.	.
c1ccc(CCNC2=NCCCS2)cc1	-2	20*	8	15	-54	13	2	0
Nc1ccc(OCc2ccccc2)cc1	-2	6	-51	12	-17	9	.	.
COc1ccc(OC)c(NC(=O)COC(=O)c2cc3c(s2)CCC3)c1	0	15*	3	8	-21	-1	2	0
CCn1c(N2CCN(C(=O)C34CC5CC(CC(C5)C3)C4)CC2)nc2ccccc21	1	31*	46	0	-109	-4	159*	-4
CCn1c(COc2ccccc2C)nnc1SCC(=O)Nc1ccc2c(c1)OCCO2	0	-6	17	6	15	-1	.	.
Cc1ccc(C(=O)N2CCCC(N3CCN(c4cccc(C(F)(F)F)c4)CC3)C2)s1 (stereo unspecified)	5	15*	23	-6	10	-26	6	6
CCOC(=O)c1cc(C(=O)c2cccs2)n2ccc(C(C)=O)cc12	-3	20*	21	11	-55	14	3	-2
Cc1ccc(C)c(NC(=O)c2ccccc2NC(=O)C2CCCO2)c1 (stereo unspecified)	-3	-1	15	13	6	13	.	.
Cc1cc(C)c(S(=O)(=O)NCCc2cc3ccc(C)c(C)c3[nH]c2=O)c(C)c1	2	17*	18	?	-18	-8	2	-1
CCOC(=O)C1=C(COC(=O)/C=C/c2ccc(OC)cc2)NC(=O)NC1C (stereo unspecified)	-4	2	.	.	-6	18	.	.
O=C1NCCCC1C(=O)Nc1cccc(C(F)(F)F)c1 (stereo unspecified)	-3	22*	6	-10	-52	12	2	1
CCOC(=O)c1c(-c2ccc(C)cc2)csc1NC(=O)c1cc2ccccc2oc1=O	-1	18*	.	44	10	8	1	-5
CCCOc1ccc(C(=O)NCC(c2cccs2)N(C)C)cc1OC (stereo unspecified)	8	-2	27	3	14	-44	.	.
O=C(NCCc1c[nH]c2ccccc12)C(=O)Nc1cc2c3c(c1)CC(=O)N3CCC2	0	16*	.	6	-39	1	31*	13
CC1(C)Cc2cccc(OCC(=O)Nc3ccc(S(N)(=O)=O)cc3)c2O1	-3	34*	.	30	-99	14	3	6
Cc1ncc([N+](=O)[O-])n1CC(=O)NC1CCCCCC1	-1	0	20	11	1	7	.	.
CCc1ccccc1NC(=O)N1CCC(NC(=O)C(Cc2ccccc2)NC(C)=O)CC1 (stereo unspecified)	-2	0	-13	9	-10	8	.	.
Cc1cc(=O)[nH]c(N/N=C/c2c[nH]c3ccccc23)n1	0	24*	11	3	17	0	3	46*
CCOC(=O)c1ccc(NS(=O)(=O)c2cc(-c3nnnn3CC)ccc2OC)cc1	2	16*	-7	-4	-41	-12	20*	0
CS(=O)(=O)c1ccc(NC(=O)C2CCCN(C(=O)c3ccc(Cl)cc3)C2)cc1 (stereo unspecified)	-2	19*	.	.	-47	6	6	4
CCOC(=O)CSc1nnc(-c2cc(OC)c(OC)c(OC)c2)o1	0	-7	1	-11	3	2	.	.
O=C(C=Cc1ccccc1)Nc1ccccc1	-1	-4	.	.	17	4	.	.
O=C(O)c1cc(N2CCCCC2)ccn1	-2	1	.	.	-2	13	.	.
CNC(=O)c1sc(-c2cccnc2)nc1C	-3	18*	-1	6	-50	15	1	1
